Compound activity as filed in PubChem BioAssay.
Hits are enriched below; roughly 3.9% of the tested compounds scored in any of these assays.
GDH-TPI counter-1 = GDH-TPI coupling enzyme inhibitors, primary screen, artefact control for M. tuberculosis FBA inhibitor project, biochemical, absorbance, full deck | GDH-TPI coupled enzyme counterscreen, NADH absorbance | inhibition, % at 4.8 µM | 360,000 tested, 1.2% active | AID 588335, 2011; in the data active means inhibition above about 30%
Mtb FBA inh = Mtb FBA enzyme inhibitors, primary screen, biochemical, fluorescence, strain H37Rv; AID 588726, 2011; purified M. tuberculosis FBA, fluorescence read-out; 360,000 tested, 2.3% active; Fructose-bisphosphate aldolase (Mycobacterium tuberculosis (strain ATCC 25618 / H37Rv)), …; inhibition, % at 1 µM
Target sequence (P9WQA3 whole entry, looked up): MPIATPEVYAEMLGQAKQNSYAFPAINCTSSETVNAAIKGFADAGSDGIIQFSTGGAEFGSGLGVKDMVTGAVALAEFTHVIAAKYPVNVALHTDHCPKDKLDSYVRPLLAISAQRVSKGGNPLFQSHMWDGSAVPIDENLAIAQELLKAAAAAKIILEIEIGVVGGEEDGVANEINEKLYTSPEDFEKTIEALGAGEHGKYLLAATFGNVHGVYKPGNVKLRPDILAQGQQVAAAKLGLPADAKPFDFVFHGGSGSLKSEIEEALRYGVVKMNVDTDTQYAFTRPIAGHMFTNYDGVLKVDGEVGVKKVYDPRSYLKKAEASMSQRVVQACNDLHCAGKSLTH
BH1578 lux ind = inducers of Vibrio cholerae quorum light production without autoinducers, primary screen, BH1578 luxS cqsA deficient, single point; V. cholerae BH1578 lux reporter, luminescence, 6 h; activation, % at 18.7 µM; 350,000 tested, 0.16% active; AID 588436, 2011; in the data active means activation mostly above about 9.7%, no sharp cut-off
CCHF vOTU inh = CCHFV vOTU protease inhibitors, primary screen, biochemical, Pep-AMC substrate, fluorescence. 370,000 tested, 0.55% active. Crimean-Congo hemorrhagic fever virus L polyprotein viral ovarian tumor (vOTU) protease …. inhibition, % at 11.5 µM; in the data active means inhibition above about 30%
Mtb FBA confirm = M. tuberculosis aldolase blockers, biochemical, fluorescence, strain H37Rv, confirmation; shares compounds with Mtb FBA inh; purified M. tuberculosis FBA, fluorescence read-out; inhibition, % at 1 µM; 5,600 tested, 78% active; AID 651616, 2012
GDH-TPI counter-2 = GDH-TPI coupling enzyme inhibitors, artefact control for M. tuberculosis FBA inhibitor project, biochemical, fluorescence, high throughput; shares compounds with Mtb FBA inh; GDH-TPI coupled enzyme counterscreen; inhibition, % at 1 µM; 5,600 tested, 81% active; AID 652141, 2013; in the data active means inhibition above about 10%
GDH-TPI DR = GDH-TPI coupling enzyme inhibitors, dose response, artefact control for M. tuberculosis FBA inhibitor project, biochemical, fluorescence, IC50; shares compounds with Mtb FBA inh; GDH-TPI coupled enzyme assay, artifact counterscreen; IC50, µM; 170 tested, 79% active; call rule not given here
A number is an active result; i = inactive; nt = not tested or not shown; + = active, no number. Unless noted, no stated cut-off is given here; in the data, active means inhibition above about 27%; inactive means the rest.

SMILES	GDH-TPI counter-1	Mtb FBA inh	BH1578 lux ind	CCHF vOTU inh	Mtb FBA confirm	GDH-TPI counter-2	others
CCCc1cc(=O)oc2cc(C)cc(OCC(=O)NCc3ccccn3)c12	i	54.8	i	i	28.5	32.3
CCOc1ccc(NC(=O)C(C)C(Cc2ccc(C)cc2)C(=O)O)cc1 (stereo not drawn)	i	i	i	i	nt	nt
c1ccc(Cn2c(CSc3nnnn3-c3ccccc3)nc3ccccc32)cc1	i	i	i	i	nt	nt
CCc1ccc(C(=O)Nn2c(C)nc3ccccc3c2=O)cc1	i	i	i	i	nt	nt
CCN(CC)C(=O)COc1ccc(/C(C)=N/Nc2ncc(Cl)cc2Cl)cc1	i	i	i	i	nt	nt
CCOc1ccc(CNS(=O)(=O)c2cc(CN3C(=O)c4cccnc4C3=O)ccc2OC)cc1	i	i	i	i	nt	nt
NS(=O)(=O)c1ccc(NC(=O)COC(=O)Cn2cnc3ccccc3c2=O)cc1	i	i	i	i	nt	nt
COc1ccc(NC(=O)CN(C)C(=O)c2cc(-c3ccc(Cl)cc3)nc3ccccc23)cc1	i	i	i	i	nt	nt
CCOC(=O)CSc1nc(C(C)C)nc2ccccc12	i	i	i	i	nt	nt
CC1Cc2c([nH]c3ccccc23)C(=O)N1 (stereo not drawn)	i	32	i	i	+	148
O=C(NNC(=O)c1cc2ccccc2cc1O)Nc1ccc(Br)cc1	i	28	i	i	106	91
Cc1cc(C)c2nc(-c3ccccn3)cc(C(=O)NCc3ccco3)c2c1	i	50.7	i	i	+	198.7
COc1ccc2nc(/C=N/NC(=O)[C@@H]3CCCN3C(=O)OC(C)(C)C)ccc2c1	i	99	i	i	54	46
CC(=O)N1CCN(c2nc(CC(C)C)c3c(c2C#N)CCC3)CC1	i	38	i	i	48	35
CCOC(=O)NN1C(=O)c2ccccc2NC1C (stereo not drawn)	i	72	i	i	146	116
CC(C)N1CC(C(=O)Nc2cccc([N+](=O)[O-])c2)CC1=O (stereo not drawn)	i	i	i	i	nt	nt
O=c1[nH]c(C2CCN(S(=O)(=O)Cc3ccccc3)CC2)nc2c1nnn2Cc1ccccc1Cl	i	i	i	i	nt	nt
COc1ccc(-c2c(C#N)c(N)nc3c2CCC3)cc1	i	53	i	i	136	93
Cc1ccc2c(c1)-n1c(nc3ccccc3c1=O)C(CC(C)C)NC2=O (stereo not drawn)	nt	nt	nt	i	nt	nt
COc1cc2[nH]c(=S)nc(NCC3CCCO3)c2cc1OC (stereo not drawn)	i	75	i	i	83	61
Cc1c(C)c2ccc(OCC(=O)NCCCn3ccnc3)c(C)c2oc1=O	i	43	i	i	153	126
Nc1c(C(=O)NCCN2CCOCC2)c2nc3ccccc3nc2n1CCc1ccccc1	i	94	i	i	46	34
CCCCCCSc1ccc([C@H]2N[C@@](Cc3ccccc3)(C(=O)OC)[C@H]3C(=O)N(C)C(=O)[C@@H]23)cc1	i	i	i	i	nt	nt
O=C1NC(=O)c2cc3ccccc3cc21	i	37	i	i	34	24
CCc1cc2c3c(c1)/C(=C1/SC(N)=NC1=O)C(=O)N3C(C)(C)C=C2C	i	i	nt	i	nt	nt
SMILES	GDH-TPI counter-1	Mtb FBA inh	BH1578 lux ind	CCHF vOTU inh	Mtb FBA confirm	GDH-TPI counter-2	others
COc1ccccc1S(=O)(=O)Nc1ccc2nc(C)sc2c1	i	i	i	i	nt	nt
CC1=CC(=O)Nc2ncccc2O1	i	61	i	i	84	76
CCOc1ccccc1Oc1coc2cc(OC(=O)c3ccco3)ccc2c1=O	i	32.1	i	i	28.6	21.2
C=CCN1C(c2ccccc2)=CS/C1=C(\C#N)c1nnc2n1CCCCC2	i	i	i	i	nt	nt
C=CCNC(=O)c1c(N)n(CCN2CCOCC2)c2nc3ccccc3nc12	i	51	i	i	38	27
O=C(O)C(Oc1ccc2c(c1)oc(=O)c1ccccc12)c1ccccc1 (stereo not drawn)	i	92	i	i	37	30
CN(C)C(=O)CCc1ccc2c3c([nH]c2c1)[C@]1(CCc2ccccc2)[C@@H](C(=O)N2CCCCC2)C[C@H](CC(=O)NCCc2ccccn2)C(=O)N1CC3	i	i	i	i	nt	nt
COC(=O)c1ccc(/C=N/NC(=O)CC(=O)NC(C)C)cc1	i	i	i	i	nt	nt
Cc1cc(C)c(C(=O)NNC(=O)c2cccnc2)c(C)c1	i	i	i	i	nt	nt
Cc1ccc2nc(-c3ccc(C#N)cc3)c(Cc3ccccn3)n2c1	nt	61	nt	i	146	94
COc1cccc(NC(=O)CN(C)C(=O)c2cc(-c3ccc(C)o3)nc3ccccc23)c1	i	56	i	i	37	39
O=C(O)Cn1c(-c2ccccc2)cc2ccccc21	i	47	i	i	104	95
O=C(C(=O)N1CCN(S(=O)(=O)c2cccc3ccccc23)CC1)c1cccc(C(F)(F)F)c1	nt	nt	nt	i	nt	nt
CN1CCN(NC(=O)c2cc(-c3ccc(Cl)s3)nc3ccccc23)CC1	i	73	i	i	65	42
Cc1cc(=O)n2cc(-c3ccccc3)nc2[nH]1	i	89	i	i	121	94
Cc1c(CC(=O)NCC(=O)N[C@H](Cc2ccccc2)C(=O)O)c(=O)oc2cc(O)ccc12	i	nt	i	i	nt	nt
O=C(CCC(=O)N/N=C/c1c[nH]c2ccccc12)NCc1ccccc1	i	i	i	i	nt	nt
CCN1CCN(Cc2c(O)ccc3c(=O)c(-c4ccc(OC)c(OC)c4)c(C)oc23)CC1	i	41	i	i	62	51
CCc1nc(N2CCN(C(=O)c3ccco3)CC2)c(C#N)c2c1COC(C)(C)C2	i	40	i	i	57	39
Cc1ccc(-n2nc(C)c(NC(=O)COC(=O)c3ccccc3NCCO)c2C)cc1	i	67.6	i	i	79.6	64.8
N#CCc1nc(-c2cc3ccccc3oc2=O)cs1	i	77	i	i	197	155
CC(=O)c1ccccc1OCCn1nc(C(=O)O)c2ccccc2c1=O	i	i	i	i	nt	nt
CC(=O)Nc1ccc(CCNC(=O)c2ccc3ccccc3c2O)cc1	i	32	i	i	+	149
Cc1c(C(=O)OCC(=O)N(C)CC(=O)Nc2ccc(F)cc2)oc2ccccc12	i	i	i	i	nt	nt
